From PubChem BioAssay AID1493 (National Center for Advancing Translational Sciences (NCATS), 2009) come the findings set out here.

Each structure is given as a SMILES string. “And” between values parts separate entries of the source, which are not always exact repeats. Identical values can stand only once. Inconclusive results are not listed. The source made the active and inactive calls.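 How the source made its calls: active means compound pushes the radio-tagged natural neuropeptide S off its receptor in a binding test; inconclusive means any compound that did not displace the tagged ligand; inactive means never assigned.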

Chain of Neuropeptide S receptor (Homo sapiens) (Q6W5P4 whole entry, looked up): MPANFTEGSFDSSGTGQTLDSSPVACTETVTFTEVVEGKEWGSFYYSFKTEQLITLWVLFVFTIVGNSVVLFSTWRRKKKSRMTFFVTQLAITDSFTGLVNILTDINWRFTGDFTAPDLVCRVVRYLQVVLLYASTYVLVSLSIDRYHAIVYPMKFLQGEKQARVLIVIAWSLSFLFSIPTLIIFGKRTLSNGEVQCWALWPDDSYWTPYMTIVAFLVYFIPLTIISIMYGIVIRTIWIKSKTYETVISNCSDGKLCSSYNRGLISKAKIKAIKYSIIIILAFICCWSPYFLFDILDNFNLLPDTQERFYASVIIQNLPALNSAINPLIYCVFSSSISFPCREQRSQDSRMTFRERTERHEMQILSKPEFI

This assay addresses Neuropeptide S receptor (Homo sapiens) (UniProt Q6W5P4). Kind of assay: Confirmation Concentration-Response Assay for Antagonists of the Neuropeptide S Receptor: Radioligand Displacement. Conditions: CHO-hNPSR cells, [125I]Y10-NPS displacement, 1.5 h. The source says:
NIH Chemical Genomics Center [NCGC] NIH Molecular Libraries Probe Production centers Network [MLPCN] MLPCN Grant: X01-DA026210-01 Assay Submitter (PI): Heilig, Markus Alexander NCGC Assay Overview: Neuropeptide S receptor (NPSR), previously known as GPR154, is a recently de-orphanized G protein coupled receptor. Its endogenous ligand is the 20 amino acids peptide Neuropeptide S (NPS). […] NPS and its receptor are found in various tissues. Specifically they are highly expressed in brain areas that have been implicated in modulation of arousal, stress and anxiety. Central administration of NPS in mice produces an unusual profile of activity by inducing wakefulness and arousal, while at the same time suppressing anxiety. Therefore, NPSR may represent a novel drug target for the treatment of sleep and anxiety disorders. As one method of confirming the specific activity of compounds active in the primary screen (AID 1461), we developed an assay to measure the displacement of radio-labeled native ligand, NPS, from its receptor in vitro.
The assay was carried out as described (Xu et al. (2004) Neuron, 43: 487-497) with minor modification. Y10-NPS labeled with 125I was bought from NEN Perkin Elmer (Boston, MA). CHO cells stably expressing human NPSR were seeded into 24-well plates and cultured until reaching 90-95% confluency. Cells were washed with 1ml PBS once and then incubated with radioligand with or without compounds or in DMEM medium containing 0.1% bovine serum albumin at 20C for 1.5 hr. Increasing concentrations of compounds or unlabeled human NPS were used to compete with 0.15 nM [125I] Y10-NPS. Nonspecific binding was determined in the presence of 1 uM unlabeled human NPS. Cells were washed twice with cold PBS and lysed with 1 N NaOH. Bound radioactivity was counted in a liquid scintillation counter.
A general note: Displacement assays read how much labelled ligand stays bound in the presence of the test substance.
With `CCOC(=O)C1CCCN(c2ncnc3c2oc2ccccc23)C1` (stereo not drawn), the Potency was 26400 nM (active). Take `N#CC1=C(NC=NCc2ccccc2)Oc2ccc3ccccc3c2C1c1ccccc1` (stereo not drawn): the Potency was 321 nM (active). In the case of `COc1cccc(C2c3c(ncn(CCN4CCOCC4)c3=N)Oc3ccc4ccccc4c32)c1` (stereo not drawn) it was 439 nM (active); in that of `CCOC(=O)CC(=O)Nc1ncnc2c1C(c1ccccc1)c1c(ccc3ccccc13)O2` (stereo not drawn), 616 nM (active); in that of `O=C1OC(c2ccccc2)(c2ccccc2)N2CCN(C(=O)NCc3ccc(F)cc3)CC12` (stereo not drawn), 5.62 nM (active). On to `N=c1c2c(ccn1-c1ccccc1)Oc1ccc3ccccc3c1C2c1ccccc1` (stereo not drawn), for which the Potency is 367 nM (active). Consider `COc1ccc(C2c3c(ncn(CCN4CCOCC4)c3=N)Oc3ccc4ccccc4c32)cc1OC` (stereo not drawn), for which the Potency is 256 nM (active) and 190 nM (active). With `COc1cccc(C2c3c(ncn(-c4ccccc4)c3=N)Oc3ccc4ccccc4c32)c1` (stereo not drawn), the Potency is 266 nM (active).
